High-throughput results from PubChem.
A selection: hits, their analogues and other compounds. The true share with any hit is near 11%.
ALDH1A1 inh: blocks purified human ALDH1A1 activity; P00352; Purified ALDH1A1, NADH fluorescence, propionaldehyde substrate; Potency, µM (top dose mostly 75.3 µM), usual class: inhibitors; 7.3% of 220,000 active; AID 1030; active = well fitted inhibition curve with a large enough effect, not every such curve was filed as active; inconclusive = small, poorly fitted or top-dose-only effect, or another doubt; inactive = no such curve, though single readings can be large or run the other way
Target sequence (P00352 whole entry, looked up): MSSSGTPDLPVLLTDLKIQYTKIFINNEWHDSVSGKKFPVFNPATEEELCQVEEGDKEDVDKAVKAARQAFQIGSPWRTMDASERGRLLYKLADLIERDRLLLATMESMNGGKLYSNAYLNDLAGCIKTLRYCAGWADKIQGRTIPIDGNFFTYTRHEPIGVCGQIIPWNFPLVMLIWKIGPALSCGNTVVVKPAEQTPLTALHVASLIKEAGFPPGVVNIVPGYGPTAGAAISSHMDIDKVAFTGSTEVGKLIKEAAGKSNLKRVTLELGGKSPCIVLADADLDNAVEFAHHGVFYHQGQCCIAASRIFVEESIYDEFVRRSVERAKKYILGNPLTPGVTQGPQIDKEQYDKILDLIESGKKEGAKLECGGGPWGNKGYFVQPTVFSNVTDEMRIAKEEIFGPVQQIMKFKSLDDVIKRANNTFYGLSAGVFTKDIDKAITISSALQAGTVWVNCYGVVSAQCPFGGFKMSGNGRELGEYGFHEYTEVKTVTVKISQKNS
HPGD block: inhibitors of human 15-hydroxyprostaglandin dehydrogenase (HPGD) | P15428 | purified HPGD, NADH fluorescence kinetic, PGE2 substrate | Potency, µM, most hits filed as inhibitors | 4.3% of 150,000 active; active = well fitted inhibition curve with a large enough effect, not every such curve was filed as active; inconclusive = small, poorly fitted or top-dose-only effect, or another doubt; inactive = no such curve, though single readings can be large or run the other way
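20 nM HPGD preincubated 15 min at room temperature with compound in 50 mM Tris-HCl pH 8, 0.01% Tween 20. Started with 1 mM NAD+ and 30 uM prostaglandin E2; NADH fluorescence (360/450 nm) read 5 times over 30-s intervals, last minus first.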
PNC assembly inh: inhibitors of perinucleolar compartment assembly; 3.1% of 140,000 active; AID 2417; PC3M PTB-GFP, PNC prevalence imaging, 16 h; active compounds read low; activity change (PNC), negative = inhibition, % at 10 µM;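 active = readout at or below -70, meaning at least 70% loss of cells showing the perinucleolar compartment, a nuclear body marking cancer cells; inconclusive = readout between -30 and a set limit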
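Read-out is percentage of cells bearing a perinucleolar compartment, from automated 20x imaging of fixed, Hoechst-stained PC3M PTB-GFP cells. Cells were seeded 4 h, then exposed 16 h to compound (23 nl of library stock) in duplicate plates.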
HttQ103 aggreg: reduces HttQ103-GFP aggregates in PC12 cells; PC12 HttQ103-GFP aggregates, Acumen cytometry, 40 h; Potency, µM (series often up to 46.1 µM), most hits filed as inhibitors; 1.1% of 220,000 active; note: nearly all actives have a fitted effect of over 60% in size
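Steps: seed 1500 PC12 HTTQ103-GFP cells/well; add tebufenozide, 100 nM final; add compound titration; add ATPLite reagent; quantify GFP aggregates by laser scanning cytometry.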
HTT ATP protect: cytoprotection in Huntington HTT-Q103 PC12 cell model; Potency, µM (highest dose often 56.4 µM), hits mostly activators; PC12 HTT-Q103 induced, cytoprotection, ATP luminescence, 40 h; 0.14% of 230,000 active; AID 1471; note: nearly all actives have a fitted effect of over 45% in size
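PC12 cells stably carrying ecdysone-inducible Htt exon 1 (Q103)–GFP were induced with 100 nM tebufenozide (final) alongside library compounds in a dose series. Cytoprotection was scored as retained ATP by ATPlite luminescence.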
CBFb-RUNX1 inh: CBF-beta/RUNX1 interaction disruption; Q01196+Q13951; AlphaScreen CBFb-His/RUNX1-biotin binding, biochemical; Potency, µM (series often up to 59.8 µM), most hits filed as inhibitors; 230,000 tested, under 10 active; AID 1477
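CBFb-His/RUNX1-biotin, 30 nM each, preincubated 20 min RT; compound 15 min RT; Ni + streptavidin beads 50 ng each, 90 min RT; AlphaScreen read.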
Each line names hits and unclear results; the compound was inactive in the other large screens. Unless noted, calls come from the whole dose curve; as a rule, active = well fitted curve in the direction sought with a large enough effect; inconclusive = small, poorly fitted or top-dose-only effect, or another doubt; inactive = no such curve, though single readings can be large; an effect the other way counts as inactive or inconclusive.

c1cnc2ccc(C(c3nnnn3C3CCCCC3)N3CCCCC3)cc2c1 (centres undefined)	ALDH1A1 inh inconclusive, PNC assembly inh -100
O=C(CCN1C(=O)/C(=C/c2cccc(Br)c2)SC1=S)NNC(=O)c1cccnc1	none
Cc1cccc(NC(=O)CSc2nnc(-c3ccncc3)n2C)c1	none
O=C(NC(=S)N1CCCCCC1)c1ccccc1Cl	none (no result: HPGD block, PNC assembly inh)
CCN1CCN(S(=O)(=O)c2cc(OC)ccc2OC)CC1	none
c1cc(N2CCCC2)ccc1C(c1nnnn1C1CCCCC1)N1CCOCC1 (centres undefined)	ALDH1A1 inh 25µM (no result: HPGD block)
CCOCCCNC(=O)/C(C#N)=C/c1ccc(C)o1	ALDH1A1 inh inconclusive (no result: HPGD block, PNC assembly inh)
CCN(CC)C(=O)CSc1ncnc2c(-c3cccs3)nsc12	ALDH1A1 inh inconclusive, HPGD block inconclusive
CN1CCN(/N=C/c2ccc(-c3ccc([N+](=O)[O-])cc3Cl)o2)CC1	none (no result: HPGD block, PNC assembly inh)
COc1ccc(C(=O)C2CCCN(C(=O)c3noc4c3CCCC4)C2)c(C)c1 (centres undefined)	ALDH1A1 inh 5.01µM (no result: HPGD block, PNC assembly inh)
Cc1ccc(C)c2[nH]c(=O)c(CN(CC3CCCO3)C(=S)NCc3ccco3)cc12 (centres undefined)	none (no result: ALDH1A1 inh, HPGD block, PNC assembly inh)
CC(C)=CCCC(C)CN1CCC(N2CCC(C(=O)NC(C)C)CC2)CC1 (centres undefined)	HttQ103 aggreg inconclusive (no result: HPGD block, PNC assembly inh)
O=C(CCc1ccc(S(=O)(=O)N2CCOCC2)cc1)OCc1nc2ccccc2s1	ALDH1A1 inh 7.9µM
O=C(Nc1ccc(OCc2ccccc2)cc1)Nc1ccccc1C(=O)NCCCN1CCOCC1	none (no result: HPGD block, PNC assembly inh)
COc1cc(OC)cc(C(=O)NC(=S)Nc2ccc(NC(=O)c3ccco3)cc2)c1	ALDH1A1 inh inconclusive
Fc1ccc(-n2nnnc2-c2cnc(-c3cccs3)nc2C(F)(F)F)cc1	none (no result: HPGD block)
O=C(c1ccc2c(c1)OCO2)N1CCN=C1SCc1ccccc1	ALDH1A1 inh 11µM, HPGD block inconclusive
O=C(NC(=S)Nc1ccc(N2CCOCC2)c(Cl)c1)C(c1ccccc1)c1ccccc1	ALDH1A1 inh 11.2µM, PNC assembly inh inconclusive
COc1cc2c(C(=O)N3CCN(C4CCCCC4)CC3)cn(CC(C)C)c(=O)c2cc1OC	ALDH1A1 inh 22µM, PNC assembly inh inconclusive, HttQ103 aggreg inconclusive
CN(C)c1ccnc(NCc2ccccc2)c1C#N	ALDH1A1 inh inconclusive, HPGD block 14µM, PNC assembly inh inconclusive
CCN(CC)S(=O)(=O)c1cccc(NC(=O)C2SC(=Nc3ccc(C)cc3C)C(C(=O)NCC3CCCO3)=C2N)c1 (centres undefined)	PNC assembly inh inconclusive
O=c1nc2ccccc2c2n1CC(CN1CCN(c3ccccc3)CC1)N2 (centres undefined)	none (no result: HPGD block, PNC assembly inh, HttQ103 aggreg)
CO/N=C(/C(=O)NC1C(=O)N2C(C(=O)O)=C(CSc3nc(=O)c(O)nn3C)CSC12)c1csc(N)n1 (centres undefined)	CBFb-RUNX1 inh inconclusive (no result: PNC assembly inh)
c1csc(C(c2nnnn2C2CCCCC2)N2CCCC3(CCCCC3)C2)c1 (centres undefined)	ALDH1A1 inh 7.94µM, PNC assembly inh inconclusive
COc1ccc(NC(=O)c2oc3ccc(S(=O)(=O)N4CCC5(CC4)OCCO5)cc3c2C)cc1	ALDH1A1 inh 22.4µM, PNC assembly inh inconclusive, HttQ103 aggreg inconclusive
CC(C)(C)NC(=O)C(=O)NNC(=O)c1ccccc1	none
COc1ccc(C2CC(=O)C(CS(=O)(=O)c3ccccc3)C(=O)C2)cc1 (centres undefined)	ALDH1A1 inh 7.94µM (no result: HPGD block, PNC assembly inh)
CC1(C(=O)O)CCC2(C)CCC3(C)C(=CC(=O)C4C5(C)CCC(O)C(C)(C)C5CCC43C)C2C1 (centres undefined)	none (no result: ALDH1A1 inh, HPGD block, PNC assembly inh, CBFb-RUNX1 inh)
Nc1c(C(=O)O)sc2nc(-c3ccccc3)cc(-c3ccccc3)c12	ALDH1A1 inh 20µM (no result: HPGD block, PNC assembly inh)
CO/N=C(/C(=O)N[C@@H]1C(=O)N2C(C(=O)O)=C(CSc3nc(C)c(CC(=O)O)s3)CS[C@H]12)c1csc(N)n1	none (no result: ALDH1A1 inh, HPGD block, PNC assembly inh, CBFb-RUNX1 inh)
CN(C)c1ccc(/C=[N+](\[O-])C2N(c3ccccc3)C(=S)SC2(C)C)cc1 (centres undefined)	ALDH1A1 inh 22µM
CSCC[C@@H](C(=O)O)N(C)C	none (no result: PNC assembly inh, HttQ103 aggreg, CBFb-RUNX1 inh)
COc1ccc(C(=O)C2CCCN(C(=O)c3ccccc3C(C)=O)C2)cc1F (centres undefined)	ALDH1A1 inh inconclusive (no result: HPGD block, PNC assembly inh)
CCCCC/C=C\C/C=C\C/C=C\C/C=C\CCCC(=O)O[C@@H](CO)COC(=O)CCCCCCCCCCCCCCCCC	none (no result: PNC assembly inh, HttQ103 aggreg)
CC(C)CCn1c(SCC(=O)c2ccccc2)nc2c1c(=O)[nH]c(=O)n2C	ALDH1A1 inh 18µM
